Lmaj promast: Leishmania major promastigote growth inhibition, primary screen; 200,000 tested, 9% active; Leishmania major promastigotes, resazurin fluorescence viability; inhibition, % at 10 µM; in the data active = inhibition above about 50%;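 note: promastigotes grown with compound for 44 hours at 28 °C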
HCT116 bCat-KO: primary screen for growth suppressors in beta-catenin knockout HCT116 cells (colon tumor, human). HCT116 beta-catenin knockout viability, CellTiter-Glo, 60 h; active compounds read low. viability, % at 10 µM. 140,000 tested, 1.5% active;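 active = viability at or under a set limit, the compound median less 4 SD, cut at about 6% in these data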;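 note: 0% = Hyamine 1622 control at 20 µM and 100% = untreated cell control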
Insulin prom inh: inhibitors of insulin promoter-driven GFP, primary screen, imaging, TRM-6 cells (human fetal islet line), eGFP reporter, cell count; AID 1273, 2008; 130,000 tested, 0.9% active; reporter expression induced with tamoxifen; inhibition, % at 2 µM;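 active = inhibition above the mean plus 3 SD, with well images judged a real hit on visual review, cut at about 60% in these data, passing the limit was not always enough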
p97 ATPase inh: inhibitors of human p97 ATPase, primary screen, biochemical | 220,000 tested, 0.42% active | recombinant p97 ATPase, Kinase-Glo ATP luminescence, 3 h | Transitional endoplasmic reticulum ATPase (Homo sapiens), P55072 | inhibition, % at 8 µM; in the data active = inhibition above about 15%;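 note: 0% = DMSO vehicle and 100% = wells lacking enzyme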
ROMK primary: ROMK potassium channel modulators, primary screen, cell-based, thallium flux, MLSMR library; Tet-inducible ROMK, thallium flux fluorescence; actives lie on both sides; B-score at 10 µM; ATP-sensitive inward rectifier potassium channel 1 (Homo sapiens), P48048; AID 1918, 2009; 130,000 tested, 2% active;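 active = signal ratio slope over the read window, or its plate-corrected B-score, at least 3 SD from the plate mean, either direction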;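 note: B-score of the F/F0 ratio slope over 7 to 12 s after thallium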
PTEN del growth: growth suppression of PTEN-null HCT116, primary screen, cell-based, CellTiter-Glo; 140,000 tested, 1.2% active; HCT116 PTEN-null viability, 60 h; active compounds read low; viability, % at 10 µM;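 active = viability at or below a set limit, 4 SD under the median of all tested compounds, cut at about 3.7% in these data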;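 note: PTEN knockout HCT116 line with beta catenin targeted HCT116 as companion control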
* = called active by the depositor; i = inactive; / = not tested or not shown. Shown are actives, neighbours in structure and some others; about 10% of the full set was active somewhere.

SMILES	Lmaj promast	HCT116 bCat-KO	Insulin prom inh	p97 ATPase inh	ROMK primary	PTEN del growth
O=C(Nc1nnc(C2CC2)o1)c1ccc(S(=O)(=O)N2CCCc3ccccc32)cc1	99*	12	/	/	/	15
Oc1ccccc1Nc1nc(NCc2ccco2)c2ccccc2n1	/	/	/	12	/	/
OCc1ccc(O)c2ncccc12	100*	4.3*	-18	4	/	5
Fc1ccc(NC(=S)Nc2cc(Cl)ccc2Cl)cc1	6	/	10	-1	-1.5	/
COc1ccc(CCNC(=O)CCCOc2cccc(C)c2C)cc1OC	/	/	/	-2	/	/
CCOC(=O)c1c(-c2ccccc2)oc2ccc(O)c(CN(C)C)c12	100*	37	34	-11	-1.6	39
CC1CC(OCC(O)CN2CCN(Cc3ccccc3)CC2)CC(C)(C)C1 (centres undefined)	93*	75	/	-2	-0.18	73
O=C(/C=C\c1ccccc1)Oc1cccc2cccnc12	98*	/	-67	3	0.0068	/
CCOC(=O)C1CCCN(CCC(=O)Nc2ccc(C)c(C)c2)C1 (centres undefined)	31	/	/	-2	-1	/
CCOC(=O)c1cc(C(=O)OCC)c2ccccn2c1=O	0	102	-11	1	-0.67	108
CCCCOC(=O)C1=C(C)Nc2ncnn2C1c1ccc(OC)c(OC)c1OC (centres undefined)	14	94	29	-2	/	95
CC1(c2ccccc2)CC(C)(C)N2C(=O)Cc3cccc1c32 (centres undefined)	4	/	18	-1	-0.0032	/
Cc1ccnc(N2CCN(c3c4c(c(C#N)c5nc6ccccc6n35)CCC4)CC2)c1	0	/	86*	4	0.0083	/
COc1ccccc1-c1ccc(NC2CCCC2)nn1	8	92	-419	-2	-0.92	89
CC(C)n1c(Nc2ccccc2)nc2ccccc21	9	105	-4	3	-3.2*	104
CC(C)CNC(=O)c1ccccc1NC(=O)CN(c1ccccc1)S(=O)(=O)N(C)C	1	/	/	-2	-0.35	/
O=[N+]([O-])c1ccc(-c2cnc(SCc3ccccc3Cl)[nH]2)cc1	26	62	-3	5	/	53
C=C(C)c1cccc(C(C)(C)NC(=O)N2CCN(c3ccc(OC)cc3)CC2)c1	41	86	-14	4	0.049	93
N#Cc1c(-c2ccco2)cc(-c2ccccn2)nc1N	78*	88	/	2	-1.5	88
C=CCC(c1ccccc1F)N(CCN1CCOCC1)C(=O)Nc1cccc(Cl)c1 (centres undefined)	93*	79	-34	-3	-0.85	72
CCN(CC(=O)Nc1cccc(F)c1)Cc1nc2ccccc2c(=O)[nH]1	6	/	-10	5	-0.39	/
O=C(NCCSCc1ccco1)c1ccc(CN2CCOCC2)cc1	3	98	24	6	-1.3	93
Cc1nn(-c2ccc(F)cc2)c(Cl)c1/C=N/NC(=O)c1cccc(S(=O)(=O)N2CCCC2)c1	55*	100	14	4	0.38	97
COc1cccc(-n2c(SCC(=O)Nc3nc4ccccc4s3)nc3ccccc3c2=O)c1	/	/	/	7	/	/
Cn1cc([N+](=O)[O-])c(C(=O)Nc2nc(-c3ccc(Cl)cc3)cs2)n1	10	2.1*	25	-3	/	1.4*
SMILES	Lmaj promast	HCT116 bCat-KO	Insulin prom inh	p97 ATPase inh	ROMK primary	PTEN del growth
CC1(C(=O)NC(=S)NNC(=O)c2ccncc2)CCCCC1	2	22	-59	-4	0.7	20
Clc1ccc2c(c1)C(N1CCNCC1)Cc1ccccc1S2 (centres undefined)	100*	1.5*	i	-1	/	1.7*
Cc1[nH]c2ccccc2c1C(=O)C(C)OC(=O)c1ccc([N+](=O)[O-])o1 (centres undefined)	99*	/	/	5	-0.31	/
CCOc1ccc(-n2cc(-c3ccc(OC)c(OC)c3)[nH]c2=S)cc1	-7	/	/	0	0.66	/
Cn1c(SCC(=O)c2ccc3c(c2)OCCO3)nnc1C(F)(F)F	/	/	/	3	/	/
COc1ccccc1NC(=O)CC(=O)CSc1nnc(-c2ccc(C)cc2)n1-c1ccccc1	72*	92	39	7	-0.87	102
